# Compounds without any hit were thinned out: in the full panel of roughly 79,000, 15% have a hit. The source made the active and inactive calls. Cut-off read from the data, not from the text of the source: active = growth inhibition above about 70%; inactive = the rest.
# Test: NCI Yeast Anticancer Drug Screen. Data for the mlh1 rad18 strain (AID 175)
# Conditions: S. cerevisiae mlh1 rad18 strain growth inhibition; at 50.0 µM; hits give high values
# Outline: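 Cells of a genetically altered yeast strain, deficient in DNA damage repair, were treated with compound. Their growth was then compared with that of vehicle-treated cultures to give inhibition.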
row,SMILES,growth inhibition
1,COc1ccc(C2=C/C(=C/c3cccs3)C(=O)O2)cc1,0.15% (inactive)
2,N#CC(=C1c2ccccc2-c2ccccc21)c1ccccc1,-20.5% (inactive)
3,Cc1ccccc1NC(=O)NN,-5.35% (inactive)
4,CCC(C)N(C(C)=O)C(C)CC (configuration not stated),1.85% (inactive)
5,CC(C)(Oc1ccc(Cl)cc1)C(=O)NC1CC(C)(C)N(O)C(C)(C)C1,-18.4% (inactive)
6,c1ccc(N=C2N=c3ccccc3=C2c2c(Nc3ccccc3)[nH]c3ccccc23)cc1,17.6% (inactive)
7,CC(C)N(CC(=O)NC(=O)c1ccccc1)Cc1ccccc1,-11.7% (inactive)
8,Nc1nc2c(nc(OCc3ccccc3)n2C2OC(CO)C(O)C2O)c(=O)[nH]1 (configuration not stated),16.1% (inactive)
9,Clc1cnnc(Cl)c1N/N=C/c1ccco1,-7.55% (inactive)
10,COc1ccc(C(=O)O/N=C2/CCC/C2=C\c2ccccc2)cc1,8.4% (inactive)
11,COC(=O)c1nnn(-c2c(C)cccc2C(C)C)c1C(=O)c1ccccc1,24.1% (inactive)
12,O=C1O[C@@H](c2ccccc2)C[C@@H]1CN1CCOCC1,15.1% (inactive)
13,Cc1ccc2c(c1)C(C(C)C)CCC2(C)C (configuration not stated),0.7% (inactive)
14,CC1(O)c2ccccc2-c2nc3ccccc3nc21 (configuration not stated),-15.4% (inactive)
15,Nc1cccc(=O)[nH]1,-3.85% (inactive)
16,CCCCc1c2c(nc3c1CCC/C3=C\c1ccccc1)C(=O)CCC2,18.1% (inactive)
17,Cn1ncc2c(=S)nc[nH]c21,-13.8% (inactive)
18,CCC1(C(Cl)(Cl)Cl)C=CC(=O)C=C1,-21.1% (inactive)
19,O=C(O)C1OC1(c1ccccc1Cl)c1ccccc1Cl (configuration not stated),9.55% (inactive)
20,O=S(=O)(CS(=O)(=O)c1ccccc1Br)c1ccccc1Br,6.95% (inactive)
21,Cc1nc2c(Cl)cc(Cl)cc2c(Cl)c1CCCl,45.6% (inactive)
22,CC(C)CCCC(C)C1CCC2C3CC=C4CC(OC5CCC6(C)C(=CCC7C6CCC6(C)C(C(C)CCCC(C)C)CCC76)C5)CCC4(C)C3CCC12C (configuration not stated),4.8% (inactive)
